Screening data deposited in PubChem by National Center for Advancing Translational Sciences (NCATS).
FMDV inh – antivirals against foot and mouth disease virus | FMDV antiviral cell-based qHTS | Potency, µM (titrated, usually from 57.9 µM), without a hit: top-dose activity change, negative = inhibition, usual class: inhibitors | 1.2% of 410,000 active | AID 1159524; calls by dose curve; tested in HEK293T cells; also: read-out not given here; potency is read from the fitted curve at half-maximal effect; nearly all actives have a fitted effect of over 45% in size
VACV mCherry inh – vaccinia inhibition (mCherry reporter); 0.63% of 310,000 active; Vaccinia virus mCherry reporter infection, fluorescence; AID 720579; Potency, µM (titrated, usually from 36.5 µM), without a hit: at the top dose activity change, negative = inhibition, hits mostly inhibitors; calls by dose curve; tested in A549 cells; also: potency is read from the fitted curve at half-maximal effect; nearly all actives have a fitted effect of over 35% in size
HCV inh – HCV inhibition. AID 651820. Potency, µM (titrated, usually from 41.8 µM), for the others: top-dose activity change, negative = inhibition, most hits filed as inhibitors. 3.4% of 340,000 active. Huh7.5.1 HCVcc-Cre infection, luciferase reporter, 44 h; active = well fitted inhibition curve with a large enough effect; inconclusive = small, poorly fitted or top-dose-only effect, or another doubt; inactive = no such curve, though single readings can be large or run the other way; also: potency is read from the fitted curve at half-maximal effect
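Infectious HCV cell culture screen: compound-treated cells (1,000/well, pre-plated 4 h) are infected with HCVcc-Cre at roughly 0.5 moi and grown 44 h. Infection is quantified by luciferase signal after 15 min substrate incubation at room temperature.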
HCMV antiviral – human cytomegalovirus inhibition. HFF cells, HCMV-luciferase reporter, 72 h; active compounds read low. activity change, negative = inhibition, % at 57.5 µM. 4.5% of 410,000 active; in the data active = activity change below about -60%; inconclusive = no clear call, values can overlap the other calls; inactive = above about -39%
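Cell-based, HFFs, 1000 cells/well, 16 h 37C; cpds in DMSO + HCMV-luc, MOI 1 PFU/cell; 72 h 37C; OneGlo luminescence after 5 min RT; norm. to buffer vs Salinomycin 10uM.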
Vaccinia Venus – inhibitors of vaccinia virus (Venus reporter); Vaccinia virus Venus reporter expression, fluorescence; Potency, µM (series often up to 36.5 µM), without a hit: at the highest dose activity change, negative = inhibition, actives largely listed as inhibitors; 0.46% of 330,000 active; AID 720580; calls by dose curve; tested in A549 cells; also: potency is read from the fitted curve at half-maximal effect; nearly all actives have a fitted effect of over 30% in size
Active calls of the source: *; i = inactive; ? = inconclusive; nt = no result shown; [ ] = another dose, or the depositor's remark. Hits are enriched below; roughly 7.3% of the tested compounds scored in any of these assays. % is scaled to controls: 0 for no effect and ±100 for the full control effect.

SMILES | FMDV inh | VACV mCherry inh | HCV inh | HCMV antiviral | Vaccinia Venus
CCN(C1CCCCC1)S(=O)(=O)CCNC(=O)c1ccc(OC)cc1 | -17% | i | nt | -17 | -11%
CC(=O)CSc1nc2ccc(Nc3nc(N4CCOCC4)nc(N4CCOCC4)n3)cc2s1 | -10% | nt | 32µM* | -13 | nt
COc1ccc(N(CC(=O)Nc2ccc(OC)cc2OC)S(=O)(=O)c2ccccc2)cc1 | -3% | -29% | ? | -65* | ?
CCOC(=O)C1=C(CN2CCN(c3ccc(C)cc3C)CC2)NC(=O)NC1c1ccc(OC)cc1 (stereo not drawn) | ? | -22% | nt | -82* | ?
CCc1c(C)nc2nncn2c1Nc1ccc(C)c(F)c1 | -29% | -11% | nt | 0 | -15%
COc1cc(-c2ccc(Cl)cn2)cc2c1OCCN(C(=O)c1ccccc1-n1cccn1)C2 | -9% | -20% | nt | nt | -9%
Cc1ccc(-c2nnn(CC(=O)N(CC(=O)NC3CCCC3)c3cnc4ccccc4c3)n2)o1 | -4% | -15% | 1% | -103* | -12%
CN(c1ccc(Cl)cc1)c1cc(=O)n(C)c2ccccc12 | ? | -24% | 10µM* | 81 | -27%
CCN1C(=O)[C@H]2[C@@H](c3ccc(OC)cc3)N3C(=O)CN(CC4CC4)C(=O)[C@@]3(C)[C@H]2C1=O | -8% | -19% | 10µM* | -12 | 1%
COCCNC(=O)COC(=O)C1=Cc2ccccc2OC1 | 11% | i | 13µM* | -27 | -14%
Cc1ccc(-c2onc(C)c2C)cc1S(=O)(=O)N1CCc2ccccc21 | ? | -3% | nt | ? | ?
COc1ccc(-n2cnc(N)c2C(=O)c2cccc([N+](=O)[O-])c2)cc1 | 0% | nt | 0% | -67* | nt
Cc1cc2c(SCC(=O)NC3CCCCC3)ncnc2s1 | 4% | -8% | 4% | -18 | -2%
COc1ccccc1-c1nnc(C2CCN(C(=O)c3cccc(Cl)c3)CC2)o1 | -12% | -4% | nt | -92* | -8%
O=C(Cc1cccs1)Nc1nc(-c2ccc(F)cc2F)cs1 | -29% | nt | 11µM* | 0 | nt
Cc1cc(C(C)(C)C)cc(C)c1S(=O)(=O)N1CCN(C(=O)c2cc([N+](=O)[O-])c[nH]c2=O)CC1 | ? | -12% | 12% | -64* | -13%
Cc1nn(C(C)C(=O)Nc2ccccc2Cl)c(=O)c2nn(-c3ccccc3)c(C)c12 (stereo not drawn) | 24% | -4% | -2% | -62* | -16%
Cc1ccc2c(c1)c(=O)c1ccccc1n2CCCC(=O)Nc1ccc(C)c(C)c1 | ? | ? | nt | -61* | -29%
CC(=O)/C=C/n1c(=S)oc2ccccc21 | 3.2µM* | -28% | 4.5µM* | -100* | ?
COC(=O)c1c(NC(=O)COc2ncnc3ccccc23)sc(C)c1C | -7% | 4% | ? | 9 | -8%
O=C1CCCc2nc(N3CCN(C(c4ccccc4)c4ccccc4)CC3)ncc21 | 22µM* | nt | -22% | 11 | nt
COc1ccc(OC)c2sc(N(Cc3cccnc3)C(=O)c3ccc(C(C)=O)cc3)nc12 | -13% | -24% | nt | 0 | -12%
Cc1nc2cnc(N3CCN(C)CC3)nc2n(Cc2ccc(F)cc2)c1=O | 4% | nt | nt | nt | nt
CCCCCCCCCC[Si](C)(C)CCC(=O)N[C@@H](Cc1ccc(C)cc1)c1ccccc1 | nt | -1% | nt | nt | -13%
Cn1cc(Br)c(C(=O)Nc2sc3c(c2C#N)CCC3)n1 | 46% | -13% | 13% | -4 | -8%
SMILES | FMDV inh | VACV mCherry inh | HCV inh | HCMV antiviral | Vaccinia Venus
Cc1ccc(-c2onc(C)c2C)cc1S(=O)(=O)N1CCOc2ccc(Cl)cc21 | ? | -19% | nt | -62* | -6%
Cc1[nH]c2ccc(C(=O)OC(C)C(=O)NC3(C#N)CCCCC3)cc2c1C (stereo not drawn) | -3% | -7% | 14µM* | -25 | -15%
COc1ccc(Nc2nnc(-c3ccc4c(c3)OCO4)o2)cc1 | nt | nt | nt | 121 | nt
CC(=O)c1ccccc1-c1csc2ncnc(Sc3nnnn3C)c12 | -17% | nt | nt | ? | nt
Cc1cc2c(Nc3ccccc3)ncnc2s1 | 4% | -6% | ? | ? | -27%
CCc1cccc(NC(=O)c2coc(=O)c3ccccc23)c1 | 60% | -8% | nt | 1 | -11%
C=CCOc1c(CNc2cccc(C(=O)O)c2)cccc1OC | -21% | nt | 20% | 13 | 0%
